Test results: PubChem BioAssay (NCI)
This is part of a sample that, as a whole, favours compounds with a hit. Of some 83,000 tested, about 20% had one in any assay.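 Single-concentration screen, 48 h exposure, 96-well plates. Endpoint: percent growth. Below 10 = active.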 The source made the active and inactive calls.

Assays:
Assay in all cases: NCI-60 one-dose screen, 48 h (100 = growth as untreated, 0 = no growth, -100 = all killed)
Conditions in all cases: 10 µM unless noted
[1] = tested on: NCI-H23 lung
[2] = tested on: NCI-H226 lung
[3] = tested on: NCI-H322M lung
[4] = tested on: HOP-62 NSCLC
[5] = tested on: NCI-H460 lung
[6] = tested on: HOP-92 NSCLC
[7] = tested on: NCI-H522 lung
[8] = tested on: A549/ATCC NSCLC
[9] = tested on: 786-0 renal
[10] = tested on: COLO 205 colon
[11] = tested on: DU-145 prostate
[12] = tested on: K-562 leukemia
[13] = tested on: MALME-3M melanoma
[14] = tested on: MDA-MB-231 breast
[15] = tested on: RXF 393 renal
[16] = tested on: SF-268 CNS
[17] = tested on: SF-295 CNS
[18] = tested on: SF-539 CNS
[19] = tested on: UACC-257 melanoma
[20] = tested on: M14 melanoma

Measured: growth

c1nc2ccc(-c3cc4ccc5[nH]ncc5c4c4c3CCCC4)cc2[nH]1
inactive: [1] 78.8% | [2] 57.1% | [3] 41% | [4] 74.3% | [5] 63.1% | [6] 66% | [7] 37.5% | [8] 65.1% | [9] 43.6% | [10] 52.2% | [11] 62.5% | [12] 27.8% | [13] 28.8% | [14] 81.6% | [15] 62.6% | [16] 71.1% | [17] 67.9% | [18] 48.7% | [19] 59.1%
active: [20] 7.72%

O=C(Nc1ccc(Cl)cc1)Oc1c(Cl)c(Cl)c(Cl)c(Cl)c1Cl
inactive: [1] 86.1% | [2] 89.6% | [3] 95.2% | [4] 85.6% | [5] 101% | [6] 41% | [7] 83.2% | [8] 93.3% | [9] 94.7% | [10] 105% | [11] 97.9% | [12] 89.9% | [13] 93.7% | [14] 92.9% | [15] 106% | [16] 92.9% | [17] 83.2% | [18] 94.8% | [19] 100% | [20] 96.8%

O=C1C(Nc2ccccn2)=C(I)C(=O)c2ncccc21
inactive: [2] 33% | [10] 49.2%
active: [1] -35.1% | [3] -31.2% | [4] -72.5% | [5] -61.4% | [6] -2.25% | [7] -63.1% | [8] -48.8% | [9] -22.9% | [11] -93.6% | [12] 1.75% | [13] -99.6% | [14] -31.8% | [15] -60.8% | [16] -33.1% | [17] -31.6% | [18] -98% | [19] -27.9% | [20] -84.5%

CC(=O)c1sc2sc(C(C)=O)c(C)c2c1C
inactive: [1] 101% | [2] 42.5% | [3] 99% | [4] 80.3% | [5] 97.9% | [6] 91.1% | [7] 76.6% | [8] 74.8% | [9] 89.2% | [10] 114% | [11] 111% | [12] 95.5% | [13] 126% | [14] 101% | [15] 93% | [16] 97.1% | [17] 105% | [18] 85.1% | [19] 81.3% | [20] 107%

C=Cc1cnc(Nc2ccc(OC)cc2)nc1NCCCNC(=O)C1CCC1
active: [14] -6.62% | [15] -1.29%
inactive: [1] 45.2% | [2] 46.5% | [3] 68.8% | [4] 40.7% | [5] 34.5% | [6] 55.4% | [7] 47.9% | [8] 32.4% | [9] 44.3% | [10] 44.8% | [11] 46.3% | [12] 34.3% | [13] 52.5% | [16] 28.5% | [17] 59.6% | [18] 22% | [19] 70.5% | [20] 46.8%

N[C@H]1CCC[C@@H]1NCCCCN1C(=O)c2cccc3cc([N+](=O)[O-])cc(c23)C1=O
inactive: [1] 47.7% | [2] 34.4% | [3] 53.4% | [4] 38.4% | [5] 13.7% | [6] 30.1% | [7] 38.4% | [8] 27.6% | [9] 31% | [10] 26% | [11] 29.9% | [12] 25.2% | [13] 73% | [14] 39.5% | [15] 44.1% | [16] 36.5% | [17] 66.6% | [18] 38.1% | [19] 72.7% | [20] 76.8%

COc1ccc2c(c1)c(-c1nc(-c3c[nH]c4ncccc34)cs1)cn2CCCN1CCOCC1
inactive: [1] 56.6% | [2] 45.4% | [3] 42.1% | [4] 28.9% | [5] 25.7% | [6] 27.9% | [7] 26.3% | [8] 42% | [11] 41.5% | [16] 43.9% | [18] 33.6% | [19] 49.9% | [20] 10%
active: [9] -24.3% | [10] -38.5% | [12] -5.12% | [13] 5.55% | [14] 9.85% | [15] -9.75% | [17] -34.4%

COc1cc2c(c(OC)c1OC)C(=O)CC(c1cccc(NC(=O)c3ccc(C#N)cc3)c1)O2 (stereo not given)
inactive: [1] 70.6% | [2] 68.3% | [3] 91.4% | [4] 73.6% | [5] 85.6% | [6] 67.6% | [7] 46.6% | [8] 77.4% | [9] 91.9% | [10] 90.6% | [11] 83.6% | [12] 48.6% | [13] 83.7% | [14] 79.9% | [15] 97.3% | [16] 86.5% | [17] 77.9% | [18] 92.7% | [19] 72.3% | [20] 64.4%

Cc1ccc(C(=O)c2ccc(CC(=O)N=Nc3c(O)[nH]c4ccc(Br)cc34)n2C)cc1
inactive: [1] 76.1% | [2] 77.9% | [3] 92% | [4] 89.6% | [5] 104% | [6] 106% | [7] 84.1% | [8] 87.2% | [9] 97.6% | [10] 106% | [11] 97.8% | [12] 83.5% | [13] 111% | [14] 88.4% | [15] 87% | [16] 87.7% | [17] 99.1% | [18] 92.4% | [19] 105% | [20] 91.3%

Cc1ccc(C)c2c(C)c(C(=O)Nc3cccc(-n4cccn4)c3)oc12
inactive: [1] 73.1% [50 µM] | [2] 62.1% [50 µM] | [3] 86.5% [50 µM] | [4] 99.4% [50 µM] | [5] 56.4% [50 µM] | [6] 90.8% [50 µM] | [7] 32% [50 µM] | [8] 58.4% [50 µM] | [9] 82.2% [50 µM] | [10] 62.8% [50 µM] | [11] 76.5% [50 µM] | [12] 37.1% [50 µM] | [13] 67.6% [50 µM] | [14] 76.9% [50 µM] | [15] 79.6% [50 µM] | [16] 67.4% [50 µM] | [17] 66% [50 µM] | [18] 85.2% [50 µM] | [19] 92.9% [50 µM] | [20] 63.5% [50 µM]

COc1ccc(/C=C(/C(=O)n2cnnn2)c2cc(OC)c(OC)c(OC)c2)cc1
inactive: [1] 41.8% | [2] 40.7% | [3] 50.8% | [4] 25.6% | [5] 12.7% | [6] 69.3% | [7] 20.6% | [8] 29% | [9] 35.5% | [11] 25.1% | [12] 15.3% | [13] 62.5% | [14] 36.7% | [16] 49% | [19] 70.2%
active: [10] -3.15% | [15] -4.36% | [17] -7.45% | [18] -7.92% | [20] -2.57%

C[C@@H]1O[C@@H](O[C@@H]2C[C@H](c3ccc4c(c3O)C(=O)C3=C(C4=O)[C@@]4(O)C(=O)C[C@](C)(O)C[C@@]4(O)C=C3)O[C@H](C)[C@H]2O)CC[C@@H]1O[C@H]1C[C@@H](O)[C@H](O)[C@@H](C)O1
active: [10] -19.1%
inactive: [1] 100% | [2] 116% | [3] 106% | [4] 113% | [5] 105% | [6] 149% | [7] 41.5% | [8] 95.3% | [9] 103% | [11] 110% | [12] 94.4% | [13] 65.4% | [14] 105% | [15] 113% | [16] 87% | [17] 102% | [18] 100% | [19] 98.4% | [20] 110%

C=C1C(=O)O[C@H]2[C@H]1CC/C(COC(=O)NCc1ccc(Cn3c(=O)sn(-c4ccc(C#N)cc4)c3=O)cc1)=C\CC[C@@]1(C)O[C@@H]21
inactive: [1] 78.2% | [2] 95.5% | [3] 104% | [4] 92.2% | [5] 104% | [6] 26.1% | [8] 96.7% | [9] 66.1% | [10] 38.1% | [12] 20.4% | [13] 56.9% | [14] 48.6% | [15] 52.7% | [16] 75.1% | [17] 102% | [18] 61.2% | [19] 69.4% | [20] 68.8%
active: [7] -28% | [11] 8.56%

O=C(NCc1cccc(CNC(=O)Nc2nc3ccccc3[nH]2)c1)Nc1nc2ccccc2[nH]1
active: [1] -65.1% | [2] -22.2% | [3] -7.92% | [4] -46.2% | [5] -52.9% | [6] -27.7% | [7] 1.54% | [8] -42.5% | [9] -42.8% | [10] -2.34% | [11] -32.6% | [12] 0.347% | [13] -74.2% | [14] -66.6% | [16] 0.441% | [17] 5.41% | [19] -54.1% | [20] -77.4%
inactive: [15] 43.1% | [18] 27.5%
